The values below come from the supplement of paper PMC7695840.

Where a name gives a salt, the structure may show the parent alone.

The test concerns Staphylococcus aureus MW2 delta-mecA (mecA-). The experiment in a line: normalized GFP fluorescence (growth of mecA- strain) (fraction of control range); higher = more growth of mecA- strain. The note with it: compound concentration: 150 uM; cefoxitin: subinhibitory; fluorescent label: GFP. In outline:
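A 1:1 mix of pre-induced S. aureus MW2 cells, DsRed-labeled with the gene and GFP-labeled without it, was grown in LB with a daily-set subinhibitory antibiotic dose on 150 μM compound (1.5% DMSO) in 1536-well plates, single replicate. Growth lasted 20 h at 37 °C, 90% humidity, without shaking, and DsRed (540/590) and GFP (485/520) were then read. Channels were scaled per plate to single-strain control medians, and plates with high untreated ratios and rows with DsRed/GFP >10 were removed.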
For the compound `Cc1nccn1CC1CCc2c(c3ccccc3n2C)C1=O` (stereo not given), the “normalized GFP fluorescence” value worked out at 0.319.

As for `COC(=O)Nc1nc2cc(C(=O)c3ccc(F)cc3)ccc2[nH]1`, the “normalized GFP fluorescence” value was 0.715. In the case of `C=CCCCCCCCCC(=O)O` it was 0.13. In the case of `CCOC(=O)C1=C(C)NC(C)=C(C(=O)OCC)C1c1ccccc1/C=C/C(=O)OC(C)(C)C` [Lacidipine (Lacipil, Motens)] it was 0.112.

For `CCN(CC)CCNC(=O)c1cc(Cl)c(N)cc1OC`, the “normalized GFP fluorescence” value is 0.639.

Consider `CN1CCC(=C2c3ccccc3CC(=O)c3sccc32)CC1` [Ketotifen fumarate (Zaditor)], for which the “normalized GFP fluorescence” value is 0.402. The figure for `CC1=C(C(=O)O)N2C(=O)[C@@H](NC(=O)[C@H](N)C3=CCC=CC3)[C@H]2SC1` is 0.00153; for `Cc1ncc([N+](=O)[O-])n1CC(O)CCl` (stereo not given) it is 0.488. Consider `CO[C@H]1C[C@@H]2CC[C@@H](C)[C@@](O)(O2)C(=O)C(=O)N2CCCC[C@H]2C(=O)O[C@H]([C@H](C)C[C@@H]2CC[C@@H](O)[C@H](OC)C2)CC(=O)[C@H](C)/C=C(\C)[C@@H](O)[C@@H](OC)C(=O)[C@H](C)C[C@H](C)/C=C/C=C/C=C/1C`, for which the “normalized GFP fluorescence” value was 0.0214. In the case of `COc1cccc2c1C(=O)c1c(O)c3c(c(O)c1C2=O)C[C@@](O)(C(=O)CO)C[C@@H]3O[C@H]1C[C@H](N)[C@@H](O)[C@H](C)O1`, the “normalized GFP fluorescence” value is -0.00778. The figure for `OCCOCCN1CCN(C2=Nc3ccccc3Sc3ccccc32)CC1` [Quetiapine fumarate (Seroquel)] is 0.0887. For `C[C@@H]1O[C@@H]1P(=O)(O)O`, the “normalized GFP fluorescence” value was determined as 0.142. In the case of `CO/N=C(\C(=O)N[C@@H]1C(=O)N2C(C(=O)OC(C)OC(C)=O)=C(COC(N)=O)CS[C@H]12)c1ccco1` (stereo not given in full) it was 0.0118; in that of `O=C(O)CCCCCCCC(=O)O`, 0.422; in that of `CCC(C)(C)c1ccc(CC(C)CN2C[C@@H](C)O[C@@H](C)C2)cc1` (stereo not given in full), 0.099. The figure for `CN1CCOC(c2ccccc2)c2ccccc2C1` (stereo not given) is 0.242. In the case of `CCC1(C)OC(=O)N(C)C1=O` (stereo not given) it was 0.387. With `CCOC(=O)[C@H](CCc1ccccc1)N[C@H]1CS[C@H](c2cccs2)CN(CC(=O)O)C1=O` [Temocapril HCl], the “normalized GFP fluorescence” value came out at 0.372. Turning to `CO[C@@]1(NC(=O)Cc2cccs2)C(=O)N2C(C(=O)O)=C(COC(N)=O)CS[C@@H]21`, the “normalized GFP fluorescence” value came to 0.00393.

Turning to `COc1ccc2[nH]cc(CCNC(C)=O)c2c1` [Melatonin], the “normalized GFP fluorescence” value was found to be 0.484.

As to `CC[C@]1(O)C[C@H]2CN(CCc3c([nH]c4ccccc34)[C@@](C(=O)OC)(c3cc4c(cc3OC)N(C=O)[C@H]3[C@@](O)(C(=O)OC)[C@H](OC(C)=O)[C@]5(CC)C=CCN6CC[C@]43[C@@H]65)C2)C1`, the “normalized GFP fluorescence” value was 0.501.

`Cc1ncc(C[n+]2csc(CCO)c2C)c(N)n1`: the “normalized GFP fluorescence” value was determined as 0.111. The figure for `CO[C@H]1C[C@@H]2CC[C@@H](C)[C@@](O)(O2)C(=O)C(=O)N2CCCC[C@H]2C(=O)O[C@H]([C@H](C)C[C@@H]2CC[C@@H](O)[C@H](OC)C2)CC(=O)[C@H](C)/C=C(\C)[C@@H](O)[C@@H](OC)C(=O)[C@H](C)C[C@H](C)/C=C/C=C/C=C/1C` [Rapamycin (Sirolimus)] is 0.00415.

As to `CN(Cc1ccc(C(C)(C)C)cc1)Cc1cccc2ccccc12` [Butenafine HCl], the “normalized GFP fluorescence” value stood at 0.11. In the case of `Oc1c(Cl)cc(Cl)c(Cl)c1Cc1c(O)c(Cl)cc(Cl)c1Cl` it was 0.11. As for `CCC1=C(C)CN(C(=O)NCCc2ccc(S(=O)(=O)NC(=O)N[C@H]3CC[C@H](C)CC3)cc2)C1=O`, the “normalized GFP fluorescence” value was determined as 0.0961. In the case of `COC(=O)[C@H](c1ccccc1Cl)N1CCc2sccc2C1` it was 0.0333. In the case of `CN(C)[C@@H]1C(O)=C(C(N)=O)C(=O)[C@@]2(O)C(O)=C3C(=O)c4c(O)cccc4[C@@](C)(O)[C@H]3[C@H](O)[C@@H]12` [Oxytetracycline dihydrate] it was 0.0661. In the case of `COc1cccc2c1C(=O)c1c(O)c3c(c(O)c1C2=O)C[C@@](O)(C(=O)CO)C[C@@H]3O[C@H]1C[C@H](N)[C@H](O)[C@H](C)O1` [Doxorubicin (Adriamycin)], the “normalized GFP fluorescence” value is -0.0343. In the case of `O=C1C(O)=C([C@H]2CC[C@H](c3ccc(Cl)cc3)CC2)C(=O)c2ccccc21` [Atovaquone (Atavaquone)] it was 0.714; in that of `CC1(C)[C@H](C(=O)O)N2C(=O)C[C@H]2S1(=O)=O`, 0.00608; in that of `Nc1ccn([C@@H]2O[C@H](CO)[C@@H](O)[C@@H]2O)c(=O)n1`, 0.00362. The figure for `Fc1ccc(C(c2ccc(F)cc2)N2CCN(C/C=C/c3ccccc3)CC2)cc1` is 0.0954; for `C[C@@H](O)[C@H]1C(=O)N2C(C(=O)O)=C(SCCNC=N)C[C@H]12` it is -0.0325; for `Cc1cc(/C=C/c2ccc3cc(N(C)C)ccc3[n+]2C)c(C)n1-c1ccccc1` it is -0.0128.

Turning to `CCCCCOC(=O)Nc1nc(=O)n([C@@H]2O[C@H](C)[C@@H](O)[C@H]2O)cc1F` [Capecitabine (Xeloda)], the “normalized GFP fluorescence” value turned out to be 0.0511. In the case of `COc1cccc2c1C(=O)c1c(O)c3c(c(O)c1C2=O)C[C@@](O)(C(C)=O)C[C@@H]3O[C@H]1C[C@H](N)[C@H](O)[C@H](C)O1` it was -0.00425. The figure for `COCC1=C(C(=O)OC(C)OC(=O)OC(C)C)N2C(=O)[C@@H](NC(=O)/C(=N\OC)c3csc(N)n3)[C@H]2SC1` (stereo not given in full) is 0.00501; for `Cc1cn[nH]c1` it is 0.665. For `NC[C@H](O)c1ccc(O)c(O)c1`, the “normalized GFP fluorescence” value turned out to be 0.502.
